Screens deposited in PubChem BioAssay by several laboratories.
In the library only some 1.4% were active in any assay of this set; here they are far more common.
CCHF vOTU inh-1 – CCHFV vOTU protease inhibition | inhibition, % at 11.5 µM | actives 0.55% (n = 370,000) | Pep-AMC fluorescence
BJeLR viability – kills HRASV12-expressing BJeLR cells. BJeLR (HRASV12) viability, CellTiter-Glo ATP luminescence, 48 h. actives 0.17% (n = 300,000). inhibition, % (test concentration not listed). AID 1554; in the data active = inhibition above about 50%
3CLpro inhibitor – SARS-CoV 3CLpro protease inhibition; P0C6X7; AID 1706; actives 0.14% (n = 290,000); inhibition, % at 6 µM; recombinant SARS-CoV 3CLpro, quenched FRET peptide cleavage; in the data active = inhibition above about 12%
MazEF act – MazEF (E. coli) toxin RNase activation | P0AE70 | actives 0.32% (n = 350,000) | activation, % at 20 µM | AID 504720 | FAM/BHQ RNA-DNA oligo cleavage fluorescence, 5 h; in the data active = activation above about 50%
Target sequence (P0AE70 whole entry, looked up): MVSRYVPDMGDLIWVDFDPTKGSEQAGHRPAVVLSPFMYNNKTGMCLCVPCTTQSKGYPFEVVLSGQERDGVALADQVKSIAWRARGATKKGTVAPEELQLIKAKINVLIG
DUSP3 inh – DUSP3 (human) phosphatase inhibition. actives 0.52% (n = 290,000). inhibition, % at 13.3 µM. recombinant VHR phosphatase, pNPP absorbance; in the data active = inhibition above about 50%
Target sequence (P51452 whole entry, looked up): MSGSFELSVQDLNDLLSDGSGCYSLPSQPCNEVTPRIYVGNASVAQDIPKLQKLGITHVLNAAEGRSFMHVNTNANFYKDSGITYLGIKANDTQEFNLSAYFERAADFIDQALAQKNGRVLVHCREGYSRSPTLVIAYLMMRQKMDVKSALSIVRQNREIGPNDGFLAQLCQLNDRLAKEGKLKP
CCHF vOTU inh-2 – CCHFV vOTU protease inhibition, confirmation; shares compounds with CCHF vOTU inh-1; Recombinant CCHFV vOTU, Pep-AMC fluorescence; inhibition, % at 11.5 µM; actives 17% (n = 1,900); AID 686976
A number is an active result. Cut-off read from the data, not from the text of the source, unless noted: active = inhibition above about 30%; inactive = the rest.

What do the screens show for `CN1CCC/C1=C/C=C1\SC(=S)NC1=O`?
CCHF vOTU inh-1: 40.2; 3CLpro inhibitor: inactive; MazEF act: inactive; DUSP3 inh: inactive; CCHF vOTU inh-2: 33.3

What do the screens show for `COC(=O)C1CN(CC(C)C)CCS(=O)(=O)N1Cc1ccc(OC)cc1` (stereo not drawn)?
CCHF vOTU inh-1: inactive

Results for CCOC(=O)N1CCN(C(=O)C[C@H]2C[C@@]3(C(=O)OC)C(=C[C@H](C(C)C)O[C@@H]3C3CC3)N(CCC3=CCCCC3)C2=O)CC1 ?
CCHF vOTU inh-1: inactive

Results for Cc1ccc(C(=O)N/C(=C/c2cn(-c3ccccc3)nc2-c2ccccc2)C(=O)O)cc1 ?
CCHF vOTU inh-1: 39; BJeLR viability: inactive; 3CLpro inhibitor: inactive; MazEF act: inactive; DUSP3 inh: inactive; CCHF vOTU inh-2: inactive

What do the screens show for `Cc1ccc(OCC(=O)NNC(=O)c2cc(S(=O)(=O)N(C)C)ccc2N2CCCC2)cc1`?
CCHF vOTU inh-1: 32.6; MazEF act: inactive; CCHF vOTU inh-2: inactive

Results for Cc1ccc(S(=O)(=O)Nc2ccc(Nc3nccn4c(-c5cccc(OC(F)(F)F)c5)cnc34)cc2)cc1 ?
CCHF vOTU inh-1: 30; CCHF vOTU inh-2: inactive

What do the screens show for `COc1ccc(NC(=O)NNC(=O)CCn2nc(C)c([N+](=O)[O-])c2C)cc1OC`?
CCHF vOTU inh-1: inactive

Results for Nc1nc(F)nc2c1ncn2[C@@H]1O[C@H](CO)[C@@H](O)[C@@H]1O ?
CCHF vOTU inh-1: inactive; BJeLR viability: inactive; 3CLpro inhibitor: inactive; MazEF act: inactive; DUSP3 inh: inactive

Results for CC(=O)Nc1ccc(Nc2nc3ccccc3nc2NS(=O)(=O)c2ccc(Cl)c([N+](=O)[O-])c2)cc1 ?
CCHF vOTU inh-1: 31.7; MazEF act: inactive; CCHF vOTU inh-2: inactive

Results for CC(C)C[C@H]1COc2cc(Br)ccc2S(=O)(=O)N1Cc1cn(Cc2ccc(Cl)cc2)nn1 ?
CCHF vOTU inh-1: inactive

Results for Cc1ccc(S(=O)(=O)N2C(c3ccc(Cl)c(Cl)c3)CC=C(C(=O)O)C2c2ccc(Cl)cc2)cc1 (stereo not drawn) ?
CCHF vOTU inh-1: 35.2; CCHF vOTU inh-2: inactive

How did CCCCc1c(-c2ccccc2OC)ncn1CCc1ccccc1Cl do in these assays?
CCHF vOTU inh-1: 31.4; CCHF vOTU inh-2: inactive

What do the screens show for `Cc1ccc(-n2c(SCC(=O)Nc3cccc4ccccc34)nnc2-c2ccccc2)cc1`?
CCHF vOTU inh-1: inactive

What do the screens show for `Cc1ccc2cc(C(c3nnnn3CC3CCCO3)N3CCc4ccccc4C3)c(=O)[nH]c2c1` (stereo not drawn)?
CCHF vOTU inh-1: 83.8; BJeLR viability: inactive; 3CLpro inhibitor: inactive; MazEF act: inactive; DUSP3 inh: inactive; CCHF vOTU inh-2: inactive

Results for C/C(=N\NC(=O)c1cccc(Cl)c1)c1cccc(NC(=O)C(C)C)c1 ?
CCHF vOTU inh-1: inactive; BJeLR viability: inactive; 3CLpro inhibitor: inactive; MazEF act: inactive; DUSP3 inh: inactive

Results for CCCCN1C(=S)NC[C@@H]1c1ccccc1 ?
CCHF vOTU inh-1: 33.3; BJeLR viability: inactive; 3CLpro inhibitor: inactive; MazEF act: inactive; DUSP3 inh: inactive; CCHF vOTU inh-2: inactive

How did O=C(O)CC1(CC(=O)Nc2ccccc2C(=O)c2ccccc2)CCCC1 do in these assays?
CCHF vOTU inh-1: inactive; BJeLR viability: inactive; 3CLpro inhibitor: inactive; MazEF act: inactive; DUSP3 inh: inactive

Results for CCCCCCn1c(=O)n2n(c1=O)[C@@H]1CN(S(=O)(=O)c3ccc(C)cc3)C[C@]1(O)[C@@H](OC(=O)NCc1ccc(OC)c(OC)c1)C2 ?
CCHF vOTU inh-1: 43; MazEF act: inactive; CCHF vOTU inh-2: inactive

How did CCOC(=O)[C@@]12CCCC3=C1N(CCC3)C(=O)[C@H]2CC(=O)NCc1ccc(OC)c(OC)c1 do in these assays?
CCHF vOTU inh-1: inactive

Results for Cc1ccc(C(=O)NN2C(=O)/C(=C/c3cn(C)c4ccccc34)SC2=S)cc1 ?
CCHF vOTU inh-1: inactive; 3CLpro inhibitor: inactive; MazEF act: inactive; DUSP3 inh: inactive

How did CC(=O)c1ccc(N2CCN(C(=O)COc3ccc4c(c3)CCC4)CC2)cc1 do in these assays?
CCHF vOTU inh-1: inactive; BJeLR viability: inactive; 3CLpro inhibitor: inactive; MazEF act: inactive; DUSP3 inh: inactive

What do the screens show for `Cc1ccc(NC(=O)NNC(=O)CCn2nc(C)c([N+](=O)[O-])c2C)cc1C`?
CCHF vOTU inh-1: inactive

What do the screens show for `COc1ccccc1Nc1nc2cc(C)ccc2cc1C#N`?
CCHF vOTU inh-1: inactive; BJeLR viability: inactive; 3CLpro inhibitor: inactive; MazEF act: inactive; DUSP3 inh: inactive

Results for CC12CCC3C(CCC4(O)CC(O)CCC34C=O)C1(O)CCC2C1=CC(=O)OC1 (stereo not drawn) ?
CCHF vOTU inh-1: inactive; MazEF act: inactive

How did COc1cccc(NC(=O)C2CCCN2C(=O)Nc2cccc3c2OCO3)c1 (stereo not drawn) do in these assays?
CCHF vOTU inh-1: inactive

Results for CCCCCCCCN1C(=O)[C@@H](CC(=O)NCc2ccc(C)o2)C[C@@]2(C(=O)OC)C1=C[C@H](C1CCCC1)O[C@@H]2C ?
CCHF vOTU inh-1: 30.1; CCHF vOTU inh-2: inactive

Results for COc1ccc(-n2nc(C(=O)NCC(=O)N3CCOCC3)c3ccccc3c2=O)c(OC)c1 ?
CCHF vOTU inh-1: inactive; BJeLR viability: inactive; 3CLpro inhibitor: inactive; MazEF act: inactive; DUSP3 inh: inactive

How did C[N+]1(C)CCC(=C2c3ccccc3CC(=O)c3sccc32)CC1 do in these assays?
CCHF vOTU inh-1: 32; BJeLR viability: inactive; 3CLpro inhibitor: inactive; MazEF act: inactive; DUSP3 inh: inactive; CCHF vOTU inh-2: inactive

What do the screens show for `COc1ccc(OC)c2c1cc(C(=O)N[C@H](C(=O)N1CCC(C(=O)O)CC1)C(C)C)n2C`?
CCHF vOTU inh-1: 36; BJeLR viability: inactive; 3CLpro inhibitor: inactive; MazEF act: inactive; DUSP3 inh: inactive; CCHF vOTU inh-2: inactive

Results for COc1cc(/C=C2/C(=O)NN(c3ccc(Cl)c(Cl)c3)C2=O)cc([N+](=O)[O-])c1O ?
CCHF vOTU inh-1: 38; BJeLR viability: inactive; 3CLpro inhibitor: inactive; MazEF act: inactive; DUSP3 inh: inactive; CCHF vOTU inh-2: inactive

What do the screens show for `Cc1ccc(CNC(=O)CSc2nc(=O)n3ccc(C)cc3n2)cc1`?
CCHF vOTU inh-1: 40.1; MazEF act: inactive; CCHF vOTU inh-2: inactive

How did CSc1ncc(Cl)c(C(=O)Nc2sc3c(c2C(=O)NCc2ccco2)CCCC3)n1 do in these assays?
CCHF vOTU inh-1: inactive; 3CLpro inhibitor: inactive; DUSP3 inh: inactive

How did CCCCNC1=CC(=O)C(=O)c2ccccc21 do in these assays?
CCHF vOTU inh-1: 35; BJeLR viability: inactive; 3CLpro inhibitor: inactive; MazEF act: inactive; DUSP3 inh: inactive; CCHF vOTU inh-2: 68
